# Measurements: PubChem BioAssay (EPA / NIEHS)
# Records with an inconclusive call do not appear. Active and inactive are the calls of the source. How the source made its calls, unless noted: active means hit-call score of the fitted dose curve at least 0.9, where 1 is the maximum; inconclusive means response in the unintended direction; inactive means score below 0.9.
# Legend:
# [1] = molecular target: human CYP2B6, CYP2B6 (gene 1555) (UniProt P20813); assay: NVS_ADME_hCYP2B6: NovaScreen (NVS) CYP450-related Enzyme Activity (ADME) Assay for human CYP2B6 (AID 2283101)
# Sequence of human CYP2B6, CYP2B6 (gene 1555) (P20813 whole entry, looked up): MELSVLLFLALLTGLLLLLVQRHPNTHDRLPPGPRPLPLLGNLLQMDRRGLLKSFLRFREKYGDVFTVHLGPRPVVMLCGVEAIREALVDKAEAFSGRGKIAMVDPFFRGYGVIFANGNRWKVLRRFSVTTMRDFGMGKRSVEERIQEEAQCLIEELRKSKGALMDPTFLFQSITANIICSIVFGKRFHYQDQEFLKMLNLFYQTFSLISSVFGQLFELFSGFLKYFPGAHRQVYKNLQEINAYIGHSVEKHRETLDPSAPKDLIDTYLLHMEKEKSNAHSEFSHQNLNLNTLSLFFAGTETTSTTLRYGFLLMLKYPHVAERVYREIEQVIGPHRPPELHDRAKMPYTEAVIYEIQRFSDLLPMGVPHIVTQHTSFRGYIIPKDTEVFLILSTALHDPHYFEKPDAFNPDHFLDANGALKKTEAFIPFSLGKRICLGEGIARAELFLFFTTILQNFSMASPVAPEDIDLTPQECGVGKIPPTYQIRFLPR
# In short: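 Compounds were first screened in duplicate at 10 uM against recombinant enzyme, with the fluorescent product measured after 1 hour. Active compounds were retested over a concentration series. Loss of fluorescence versus acetonitrile control was scored as reduced enzyme activity.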
# [2] = molecular target: Cytochrome P450 2C19 (Homo sapiens) (UniProt P33261); assay: NVS_ADME_hCYP2C19: NovaScreen (NVS) CYP450-related Enzyme Activity (ADME) Assay for human CYP2C19 (AID 2283113);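 on AC50: potency for inhibition seen as loss of fluorescent signal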
# In short: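 Biochemical CYP2C19 inhibition screen: insect-cell recombinant protein plus fluorescent substrate, 1 h, fluorescence intensity. Acetonitrile defined baseline activity. Single 10 uM concentration in duplicate, with concentration-response follow-up for actives.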
# [3] = molecular target: human CYP1A2, CYP1A2 (gene 1544) (UniProt P05177); assay: NVS_ADME_hCYP1A2: NovaScreen (NVS) CYP450-related Enzyme Activity (ADME) Assay for human CYP1A2 (AID 2283102);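 on AC50: potency for inhibition since loss of fluorescence marks reduced CYP1A2 activity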
# Sequence of human CYP1A2, CYP1A2 (gene 1544) (P05177 whole entry, looked up): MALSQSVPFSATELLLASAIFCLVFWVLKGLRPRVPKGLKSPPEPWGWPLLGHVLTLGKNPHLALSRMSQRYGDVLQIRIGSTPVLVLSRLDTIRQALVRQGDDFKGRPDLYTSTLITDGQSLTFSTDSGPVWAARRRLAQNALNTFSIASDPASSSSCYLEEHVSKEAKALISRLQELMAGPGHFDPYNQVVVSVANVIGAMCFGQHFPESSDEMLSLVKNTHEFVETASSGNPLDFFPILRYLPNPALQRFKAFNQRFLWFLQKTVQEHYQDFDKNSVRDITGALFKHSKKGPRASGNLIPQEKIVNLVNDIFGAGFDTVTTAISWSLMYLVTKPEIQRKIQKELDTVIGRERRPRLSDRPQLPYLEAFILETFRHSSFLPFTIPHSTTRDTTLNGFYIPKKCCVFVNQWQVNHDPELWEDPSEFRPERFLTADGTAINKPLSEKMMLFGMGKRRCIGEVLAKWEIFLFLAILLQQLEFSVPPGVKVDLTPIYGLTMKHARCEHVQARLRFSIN
# In short: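 Inhibition scored as decrease in fluorescent product versus acetonitrile negative control. Enzyme: insect-cell recombinant human CYP1A2, substrate-specific, cell-free. Reading at 0.5 h; 10 uM duplicate initial screen with positive and negative controls on every plate.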
# [4] = molecular target: human CYP2D6, CYP2D6 (gene 1565) (UniProt P10635); assay: NVS_ADME_hCYP2D6: NovaScreen (NVS) CYP450-related Enzyme Activity (ADME) Assay for human CYP2D6 (AID 2283107)
# In short: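 Biochemical fluorescence assay, insect-cell-derived enzyme. Read at 1 h; inhibition taken from loss of signal against acetonitrile. Screened at 10 uM in duplicate, with concentration series for actives.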
# [5] = molecular target: rat CYP1A2, Cyp1a2 (gene 24297) (UniProt P04799); assay: NVS_ADME_rCYP1A2: NovaScreen (NVS) CYP450-related Enzyme Activity (ADME) Assay for rat CYP1A2 (AID 2283115)
# In short: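 Cell-free recombinant rat enzyme with fluorogenic substrate, read by fluorescence intensity 1 hour after dosing. Loss of signal versus acetonitrile negative control; primary screen at 10 uM in duplicate, actives followed in concentration series.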
# [6] = system: rat CYP3A1, gene 25642; assay: NVS_ADME_rCYP3A1: NovaScreen (NVS) CYP450-related Enzyme Activity (ADME) Assay for rat CYP3A1 (AID 2283126)
# In short: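 Cell-free recombinant CYP assay with fluorescent substrate, read 0.5 h after dosing. Screened at 10 uM in duplicate, hits at up to 20 uM in concentration-response; loss of signal versus acetonitrile baseline.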
# [7] = molecular target: rat CYP3A2, Cyp3a2 (gene 266682) (UniProt P05183); assay: NVS_ADME_rCYP3A2: NovaScreen (NVS) CYP450-related Enzyme Activity (ADME) Assay for rat CYP3A2 (AID 2283128)
# Sequence of rat CYP3A2, Cyp3a2 (gene 266682) (P05183 whole entry, looked up): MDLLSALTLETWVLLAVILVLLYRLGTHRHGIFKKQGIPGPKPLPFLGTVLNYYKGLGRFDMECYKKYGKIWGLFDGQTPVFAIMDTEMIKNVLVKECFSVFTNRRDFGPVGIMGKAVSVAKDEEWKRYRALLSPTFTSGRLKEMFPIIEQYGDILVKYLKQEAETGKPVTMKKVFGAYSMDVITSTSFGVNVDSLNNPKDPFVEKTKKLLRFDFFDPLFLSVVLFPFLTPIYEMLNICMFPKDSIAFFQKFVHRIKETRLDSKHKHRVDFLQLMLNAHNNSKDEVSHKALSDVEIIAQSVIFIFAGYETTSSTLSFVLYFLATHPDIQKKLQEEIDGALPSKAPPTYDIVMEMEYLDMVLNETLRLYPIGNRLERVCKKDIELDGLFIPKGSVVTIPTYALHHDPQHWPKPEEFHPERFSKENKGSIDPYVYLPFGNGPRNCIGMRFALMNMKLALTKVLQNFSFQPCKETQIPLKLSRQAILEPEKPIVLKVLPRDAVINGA
# In short: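 Cell-free rat CYP3A2 enzyme assay with fluorescent substrate, read 0.5 h after dosing. Primary duplicate screen at 10 uM; actives run in concentration-response up to 20 uM, relative to acetonitrile baseline.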
# [8] = molecular target: Cytochrome P450 2C18 (Homo sapiens) (UniProt P33260); assay: NVS_ADME_hCYP2C18: NovaScreen (NVS) CYP450-related Enzyme Activity (ADME) Assay for human CYP2C18 (AID 2283103; active means hit-call score of the fitted dose curve at least 0.9, where 1 is the maximum; inactive means score below 0.9)
# Sequence of Cytochrome P450 2C18 (Homo sapiens) (P33260 whole entry, looked up): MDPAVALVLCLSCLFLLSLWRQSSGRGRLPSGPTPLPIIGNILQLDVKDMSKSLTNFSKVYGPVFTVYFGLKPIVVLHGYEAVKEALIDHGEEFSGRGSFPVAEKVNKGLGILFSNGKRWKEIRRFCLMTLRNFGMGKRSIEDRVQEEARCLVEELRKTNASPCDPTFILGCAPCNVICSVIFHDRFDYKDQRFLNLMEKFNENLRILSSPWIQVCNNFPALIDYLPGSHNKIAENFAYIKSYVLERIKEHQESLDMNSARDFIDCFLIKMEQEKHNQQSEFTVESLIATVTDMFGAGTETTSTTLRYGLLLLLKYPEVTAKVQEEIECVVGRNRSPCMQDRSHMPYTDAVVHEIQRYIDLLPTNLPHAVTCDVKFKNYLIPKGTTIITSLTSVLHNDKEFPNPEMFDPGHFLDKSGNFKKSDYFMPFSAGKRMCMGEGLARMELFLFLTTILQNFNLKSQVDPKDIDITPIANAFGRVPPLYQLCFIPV
# In short: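 Cell-free recombinant human CYP2C18 with fluorogenic substrate; fluorescence intensity read 0.5 h after dosing. Single-point screen at 10 uM in duplicate, then concentration-response up to 20 uM; loss of signal fitted against acetonitrile baseline.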
# [9] = molecular target: human CYP2J2, CYP2J2 (gene 1573) (UniProt P51589); assay: NVS_ADME_hCYP2J2: NovaScreen (NVS) CYP450-related Enzyme Activity (ADME) Assay for human CYP2J2 (AID 2283106)
# Sequence of human CYP2J2, CYP2J2 (gene 1573) (P51589 whole entry, looked up): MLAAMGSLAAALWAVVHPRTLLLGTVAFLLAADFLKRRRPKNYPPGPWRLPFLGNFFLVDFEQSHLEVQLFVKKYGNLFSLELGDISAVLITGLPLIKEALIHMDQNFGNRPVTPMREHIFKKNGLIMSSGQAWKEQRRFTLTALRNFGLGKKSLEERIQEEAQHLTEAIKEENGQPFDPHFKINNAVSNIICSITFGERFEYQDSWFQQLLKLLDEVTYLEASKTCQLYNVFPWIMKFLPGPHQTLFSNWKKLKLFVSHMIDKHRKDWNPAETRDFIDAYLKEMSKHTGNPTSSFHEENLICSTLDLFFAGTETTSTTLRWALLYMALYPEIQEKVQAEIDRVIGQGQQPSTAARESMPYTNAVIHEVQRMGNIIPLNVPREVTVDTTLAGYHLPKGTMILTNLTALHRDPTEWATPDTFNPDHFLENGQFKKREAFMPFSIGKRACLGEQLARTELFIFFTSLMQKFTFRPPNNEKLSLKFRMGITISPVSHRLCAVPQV
# In short: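 Cell-free assay of recombinant CYP2J2 with a fluorogenic substrate, read 1 h after dosing; loss of signal versus acetonitrile. Primary screen at 10 uM in duplicate, then concentration-response up to 20 uM for chemicals passing threshold (e.g., 30% inhibition).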
# [10] = molecular target: human CYP2C9, CYP2C9 (gene 1559) (UniProt P11712); assay: NVS_ADME_hCYP2C9: NovaScreen (NVS) CYP450-related Enzyme Activity (ADME) Assay for human CYP2C9 (AID 2283108)
# Sequence of human CYP2C9, CYP2C9 (gene 1559) (P11712 whole entry, looked up): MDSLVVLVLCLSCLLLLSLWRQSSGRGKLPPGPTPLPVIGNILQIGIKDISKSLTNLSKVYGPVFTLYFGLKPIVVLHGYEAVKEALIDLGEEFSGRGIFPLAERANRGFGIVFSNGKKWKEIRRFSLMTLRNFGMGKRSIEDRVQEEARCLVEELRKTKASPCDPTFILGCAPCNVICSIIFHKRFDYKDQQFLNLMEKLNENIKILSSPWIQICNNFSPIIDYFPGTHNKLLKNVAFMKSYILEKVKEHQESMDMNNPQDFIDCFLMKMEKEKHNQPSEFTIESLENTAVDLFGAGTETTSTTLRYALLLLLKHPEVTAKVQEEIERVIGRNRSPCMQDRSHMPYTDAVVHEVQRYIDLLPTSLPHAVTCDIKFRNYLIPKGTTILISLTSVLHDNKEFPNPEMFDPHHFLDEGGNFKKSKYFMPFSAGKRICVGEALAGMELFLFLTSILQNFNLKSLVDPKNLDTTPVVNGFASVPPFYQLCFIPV
# In short: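 Cell-free assay of recombinant human CYP2C9 produced in Sf9 cells, with enzyme activity read by fluorescence intensity 0.75 h after compound addition. Loss of signal versus an acetonitrile negative control indicates inhibition. Primary screen used 10 uM in duplicate; actives were retested in concentration series.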
# [11] = molecular target: rat CYP2C12, Cyp2c12 (gene 25011) (UniProt P11510); assay: NVS_ADME_rCYP2C12: NovaScreen (NVS) CYP450-related Enzyme Activity (ADME) Assay for rat CYP2C12 (AID 2283119)
# Sequence of rat CYP2C12, Cyp2c12 (gene 25011) (P11510 whole entry, looked up): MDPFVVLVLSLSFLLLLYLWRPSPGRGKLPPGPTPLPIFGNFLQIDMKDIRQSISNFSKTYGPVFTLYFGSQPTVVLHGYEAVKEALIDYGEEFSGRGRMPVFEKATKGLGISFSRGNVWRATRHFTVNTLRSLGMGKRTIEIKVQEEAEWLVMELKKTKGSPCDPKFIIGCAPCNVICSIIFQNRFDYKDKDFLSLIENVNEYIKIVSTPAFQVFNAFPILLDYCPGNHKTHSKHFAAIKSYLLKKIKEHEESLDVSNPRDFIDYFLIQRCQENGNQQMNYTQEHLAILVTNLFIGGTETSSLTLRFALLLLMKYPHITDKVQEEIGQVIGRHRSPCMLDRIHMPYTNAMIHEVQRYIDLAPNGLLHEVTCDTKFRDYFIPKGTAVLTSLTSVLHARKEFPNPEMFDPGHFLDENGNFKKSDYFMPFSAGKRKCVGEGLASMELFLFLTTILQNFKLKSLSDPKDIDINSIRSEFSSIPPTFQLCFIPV
# In short: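 Cell-free recombinant rat CYP2C12 activity read by fluorescence 0.5 h after dosing; loss of signal versus acetonitrile control. Primary screen in duplicate at 10 uM; actives then run in concentration-response format.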
# [12] = system: rat CYP2C6, gene 293989; assay: NVS_ADME_rCYP2C6: NovaScreen (NVS) CYP450-related Enzyme Activity (ADME) Assay for rat CYP2C6 (AID 2283120)
# In short: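 Cell-free recombinant rat CYP2C6 with fluorogenic substrate, read by fluorescence 1 h after dosing; acetonitrile as negative control. Primary screen at 10 uM in duplicate, actives then in concentration-response up to 20 uM.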
# [13] = molecular target: rat CYP2C13, Cyp2c13 (gene 171521) (UniProt P20814); assay: NVS_ADME_rCYP2C13: NovaScreen (NVS) CYP450-related Enzyme Activity (ADME) Assay for rat CYP2C13 (AID 2283121)
# In short: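 Recombinant rat CYP2C13 with fluorogenic substrate, 0.75 h cell-free incubation; primary screen in duplicate at 10 uM, actives followed in concentration series. Fluorescence loss relative to acetonitrile control indicates inhibition.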
# [14] = molecular target: rat CYP2D1, Cyp2d1 (gene 266684) (UniProt P10633); assay: NVS_ADME_rCYP2D1: NovaScreen (NVS) CYP450-related Enzyme Activity (ADME) Assay for rat CYP2D1 (AID 2283122)
# Sequence of rat CYP2D1, Cyp2d1 (gene 266684) (P10633 whole entry, looked up): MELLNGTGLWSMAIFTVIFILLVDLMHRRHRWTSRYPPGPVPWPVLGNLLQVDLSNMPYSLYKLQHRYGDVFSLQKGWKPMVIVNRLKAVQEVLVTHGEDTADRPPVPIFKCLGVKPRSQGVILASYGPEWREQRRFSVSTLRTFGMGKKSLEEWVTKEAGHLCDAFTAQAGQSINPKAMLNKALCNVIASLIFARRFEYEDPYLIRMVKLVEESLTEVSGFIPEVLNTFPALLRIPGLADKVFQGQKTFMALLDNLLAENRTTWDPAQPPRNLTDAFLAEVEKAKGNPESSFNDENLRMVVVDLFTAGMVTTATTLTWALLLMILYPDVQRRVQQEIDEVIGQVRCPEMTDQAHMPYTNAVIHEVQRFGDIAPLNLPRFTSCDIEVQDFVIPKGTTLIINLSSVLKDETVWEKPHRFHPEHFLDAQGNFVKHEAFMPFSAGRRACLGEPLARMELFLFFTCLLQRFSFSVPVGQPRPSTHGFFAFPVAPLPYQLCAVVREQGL
# In short: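 Cell-free fluorescence enzyme-activity assay on extracted rat CYP2D1 protein, read 0.75 h after dosing. Primary screen in duplicate at 10 uM; qualifying chemicals then run in concentration-response to 20 uM max, loss-of-signal versus acetonitrile baseline.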
# [15] = molecular target: human CYP2C8, CYP2C8 (gene 1558) (UniProt P10632); assay: NVS_ADME_hCYP2C8: NovaScreen (NVS) CYP450-related Enzyme Activity (ADME) Assay for human CYP2C8 (AID 2283104; active means hit-call score of the fitted dose curve at least 0.9, where 1 is the maximum; inactive means score below 0.9)
# Sequence of human CYP2C8, CYP2C8 (gene 1558) (P10632 whole entry, looked up): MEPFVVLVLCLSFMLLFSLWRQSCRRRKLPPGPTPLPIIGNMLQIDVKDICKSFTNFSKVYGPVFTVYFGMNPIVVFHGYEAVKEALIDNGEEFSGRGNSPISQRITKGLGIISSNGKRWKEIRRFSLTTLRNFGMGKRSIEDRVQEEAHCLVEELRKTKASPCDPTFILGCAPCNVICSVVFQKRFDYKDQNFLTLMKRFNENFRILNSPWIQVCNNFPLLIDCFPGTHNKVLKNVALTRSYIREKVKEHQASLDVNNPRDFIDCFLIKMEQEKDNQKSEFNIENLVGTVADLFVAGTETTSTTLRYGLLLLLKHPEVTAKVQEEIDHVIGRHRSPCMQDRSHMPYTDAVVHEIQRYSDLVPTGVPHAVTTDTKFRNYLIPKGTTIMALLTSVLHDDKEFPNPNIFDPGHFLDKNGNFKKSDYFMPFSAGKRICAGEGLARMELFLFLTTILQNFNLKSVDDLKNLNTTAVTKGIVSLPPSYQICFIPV
# In short: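 Recombinant human CYP2C8 with fluorogenic substrate, 0.5 h, fluorescence intensity; signal loss fitted versus acetonitrile. Screened in duplicate at 10 uM, then actives run in concentration-response up to 20 uM.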
# [16] = molecular target: Cytochrome P450 3A4 (Homo sapiens) (UniProt P08684); assay: NVS_ADME_hCYP3A4: NovaScreen (NVS) CYP450-related Enzyme Activity (ADME) Assay for human CYP3A4 (AID 2283110)
# Sequence of Cytochrome P450 3A4 (Homo sapiens) (P08684 whole entry, looked up): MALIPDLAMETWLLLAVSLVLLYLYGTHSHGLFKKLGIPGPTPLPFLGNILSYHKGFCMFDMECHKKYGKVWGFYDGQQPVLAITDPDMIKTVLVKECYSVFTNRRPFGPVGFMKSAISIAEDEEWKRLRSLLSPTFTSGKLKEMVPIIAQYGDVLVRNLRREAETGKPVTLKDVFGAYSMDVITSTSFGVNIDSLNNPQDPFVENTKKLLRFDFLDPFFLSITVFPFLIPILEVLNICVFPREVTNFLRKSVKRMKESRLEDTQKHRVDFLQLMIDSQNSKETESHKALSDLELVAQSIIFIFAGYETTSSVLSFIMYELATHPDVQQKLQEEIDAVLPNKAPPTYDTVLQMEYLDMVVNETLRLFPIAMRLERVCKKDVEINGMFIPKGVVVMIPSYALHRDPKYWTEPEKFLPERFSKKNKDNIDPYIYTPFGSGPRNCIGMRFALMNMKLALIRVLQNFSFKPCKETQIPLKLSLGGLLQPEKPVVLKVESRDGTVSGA
# In short: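 Cell-free assay using insect-cell-expressed human CYP3A4 with a fluorogenic substrate; fluorescence intensity was read 0.33 hour after dosing. Loss of signal relative to acetonitrile vehicle indicated inhibition. Primary single-concentration screen at 10 uM, in duplicate, then concentration series.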
# [17] = molecular target: human CYP4F12, CYP4F12 (gene 66002) (UniProt Q9HCS2); assay: NVS_ADME_hCYP4F12: NovaScreen (NVS) CYP450-related Enzyme Activity (ADME) Assay for human CYP4F12 (AID 2283111)
# In short: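 Cell-free fluorescence assay of recombinant human CYP4F12 activity on a specific substrate, read 0.5 h after dosing. Primary screen in duplicate at 10 uM, then concentration series for actives; loss of signal fitted against acetonitrile negative control.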
# [18] = molecular target: human AMP-activated Protein Kinase, alpha 1 (AMPKa1), PRKAA1 (gene 5562) (UniProt Q13131); assay: NVS_ENZ_hAMPKa1: NovaScreen (NVS) Enzymatic Assay for human AMP-activated Protein Kinase, alpha 1 (AMPKa1) (AID 2283130)
# In short: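 Recombinant human AMPKα1 activity was measured cell-free by fluorescent substrate conversion with electrophoretic mobility-shift separation, 1 h after dosing. Duplicate single-point screening was at 25 uM; actives (≥30% inhibition) were retested in concentration-response up to 50 uM.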
compound,measurement,setting,value
CCc1cccc(CC)c1N(COC)C(=O)CCl,AC50,[1],1580 nM (active)
same,AC50,[2],6100 nM (active)
CCCCSP(=O)(SCCCC)SCCCC,AC50,[3],8520 nM (active)
same,outcome,[4],inactive
same,outcome,[2],inactive
CC(COc1ccc(Oc2ccccc2)cc1)Oc1ccccn1 (centres undefined),outcome,[3],inactive
same,AC50,[2],13700 nM (active)
CNc1cnn(-c2cccc(C(F)(F)F)c2)c(=O)c1Cl,AC50,[3],5430 nM (active)
same,AC50,[2],4350 nM (active)
same,outcome,[5],inactive
same,AC50,[6],2910 nM (active)
same,outcome,[7],inactive
CCc1cccc(C)c1N(C(=O)CCl)C(C)COC (centres undefined),AC50,[1],2110 nM (active)
same,AC50,[2],4600 nM (active)
same,AC50,[6],6490 nM (active)
same,AC50,[7],6680 nM (active)
C[Si](Cn1cncn1)(c1ccc(F)cc1)c1ccc(F)cc1,AC50,[1],238 nM (active)
same,AC50,[8],645 nM (active)
same,outcome,[9],inactive
same,AC50,[10],1040 nM (active)
same,AC50,[2],36.6 nM (active)
same,AC50,[11],4130 nM (active)
same,AC50,[12],519 nM (active)
same,AC50,[13],173 nM (active)
same,AC50,[14],4300 nM (active)
same,AC50,[6],1230 nM (active)
same,AC50,[7],1070 nM (active)
CCOP(=S)(OCC)Oc1ccc2c(C)c(Cl)c(=O)oc2c1,AC50,[1],433 nM (active)
same,AC50,[3],1170 nM (active)
same,AC50,[8],734 nM (active)
same,outcome,[15],inactive
same,AC50,[9],64.6 nM (active)
same,AC50,[10],798 nM (active)
same,AC50,[2],428 nM (active)
same,AC50,[11],799 nM (active)
same,AC50,[12],452 nM (active)
same,AC50,[14],854 nM (active)
same,AC50,[6],1220 nM (active)
same,AC50,[7],830 nM (active)
C#CCC1=C(C)C(OC(=O)C2C(C=C(C)C)C2(C)C)CC1=O (centres undefined),AC50,[8],7410 nM (active)
same,outcome,[15],inactive
same,AC50,[9],10000 nM (active)
same,AC50,[10],7230 nM (active)
same,AC50,[6],7590 nM (active)
same,AC50,[7],3030 nM (active)
CCNc1nc(Cl)nc(NC(C)(C)C#N)n1,outcome,[15],inactive
C=C(C)[C@H]1Cc2c(ccc3c2O[C@@H]2COc4cc(OC)c(OC)cc4[C@@H]2C3=O)O1,outcome,[16],inactive
CN(C)[C@@H]1C(=O)C(C(N)=O)=C(O)[C@@]2(O)C(=O)C3=C(O)c4c(O)cccc4[C@@](C)(O)[C@H]3[C@H](O)[C@@H]12,AC50,[17],10.5 nM (active)
same,AC50,[18],2400 nM (active)
S=C1NCCN1,outcome,[11],inactive
CSC1=N[C@@](C)(c2ccccc2)C(=O)N1Nc1ccccc1,AC50,[11],8000 nM (active)
same,outcome,[14],inactive
COc1ccc(C(=CC(=O)N2CCOCC2)c2ccc(Cl)cc2)cc1OC,AC50,[12],3980 nM (active)
CCOP(=O)(SC(C)CC)N1CCSC1=O (centres undefined),AC50,[12],5010 nM (active)
